Values joined by “and” are separate entries in the source; they are usually repeats but may differ in a detail not shown here. Equal values may be shown once. Hit rate of the full screen: of about 5,500 compounds, about 2,000 (36%) were called active. Another 18% or so got no clear call; they are omitted. No stated cut-off is given here; in the data, active means normalized growth mostly below about 0.91 (no sharp cut-off); inconclusive means no clear call, values can overlap the other calls; inactive means mostly above about 0.92. The list shows a part of the results.
Assay: chemical genetic growth profiling, strain panel (AID 1159580);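 further: tested at 20 µM; growth read once vehicle control cultures reached saturation at 30 °C; 1 = growth at the plate median or of vehicle wells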
Conditions: S. cerevisiae deletion strains, growth OD

Measured: normalized growth

O=c1[nH]c2cc(Cl)c(Cl)cc2[nH]c1=O
inactive: locus YAL013W, strain DEP1, stronger effect = lower value 1 and 0.993 | locus YAL021C, strain ccr4, stronger effect = lower value 1.03 | locus YAL026C, strain drs2, stronger effect = lower value 0.993 | locus YAL030W, strain snc1, stronger effect = lower value 0.989 | locus YAL040C, strain CLN3, stronger effect = lower value 1.11 | locus YBL061C, strain skt5, stronger effect = lower value 0.982 | locus YBR009C, strain hhf1, stronger effect = lower value 0.988 | locus YBR021W, strain FUR4, stronger effect = lower value 1 | locus YBR023C, strain chs3, stronger effect = lower value 1 | locus YBR171W, strain sec66, stronger effect = lower value 0.98 | locus YBR229C, strain ROT2, stronger effect = lower value 1.01 | locus YBR231C, strain swc5, stronger effect = lower value 0.979 | locus YBR279W, strain paf1, stronger effect = lower value 0.985 | locus YCL011C, strain gbp2, stronger effect = lower value 0.984 | locus YCL016C, strain dcc1, stronger effect = lower value 0.997 | locus YCL029C, strain bik1, stronger effect = lower value 1.04 | locus YCL061C, strain MRC1 (second series), stronger effect = lower value 1.01 | locus YCL069W, strain vba3, stronger effect = lower value 0.999 | locus YCR088W, strain abp1, stronger effect = lower value 0.997 | locus YDL005C, strain med2, stronger effect = lower value 0.982 | locus YDL035C, strain GPR1, stronger effect = lower value 1.01 | locus YDL040C, strain nat1, stronger effect = lower value 0.994 | locus YDL074C, strain BRE1, stronger effect = lower value 1.03 | locus YDL101C, strain DUN1, stronger effect = lower value 1.02 | locus YDL134C, strain PPH21, stronger effect = lower value 1.01 | locus YDL185W, strain tfp1, stronger effect = lower value 1.02 | locus YDL192W, strain arf1, stronger effect = lower value 1.02 | locus YDR001C, strain nth1, stronger effect = lower value 1 | locus YDR069C, strain doa4, stronger effect = lower value 0.969 | locus YDR101C, strain arx1, stronger effect = lower value 1.03 | locus YDR137W, strain rgp1, stronger effect = lower value 0.994 | locus YDR150W, strain NUM1, stronger effect = lower value 1.01 | locus YDR159W, strain sac3, stronger effect = lower value 0.901 | locus YDR162C, strain NBP2, stronger effect = lower value 1.01 | locus YDR195W, strain ref2 1 | locus YDR297W, strain sur2, stronger effect = lower value 0.99 | locus YDR318W, strain mcm21, stronger effect = lower value 1.02 | locus YDR334W, strain swr1, stronger effect = lower value 0.994 | locus YDR335W, strain msn5, stronger effect = lower value 1 | locus YDR363W, strain ESC2, stronger effect = lower value 0.968 | locus YDR388W, stronger effect = lower value 1.02 | locus YDR392W, strain spt3, stronger effect = lower value 0.92 | locus YDR502C, strain sam2, stronger effect = lower value 1.03 | locus YEL003W, strain gim4, stronger effect = lower value 0.993 | locus YEL037C, strain rad23, stronger effect = lower value 1 | locus YEL061C, strain CIN8 (second series), stronger effect = lower value 1.01 | locus YEL061C, strain CIN8, stronger effect = lower value 1.01 | locus YER002W, strain NOP16, stronger effect = lower value 0.997 | locus YER015W, strain faa2, stronger effect = lower value 0.995 | locus YER016W, strain bim1, stronger effect = lower value 0.992 | locus YER110C, stronger effect = lower value 1.04 | locus YER111C, strain swi4, stronger effect = lower value 0.991 | locus YER155C, strain BEM2 (second series), stronger effect = lower value 0.967 | locus YER155C, strain BEM2, stronger effect = lower value 1 | locus YER167W, strain BCK2, stronger effect = lower value 1.02 | locus YFR010W, strain ubp6, stronger effect = lower value 0.985 | locus YGL078C, strain dbp3, stronger effect = lower value 1.03 | locus YGL086W, strain mad1, stronger effect = lower value 1.01 | locus YGL167C, strain pmr1, stronger effect = lower value 0.999 | locus YGL173C, strain kem1, stronger effect = lower value 0.984 | locus YGL227W, strain vid30, stronger effect = lower value 0.986 | locus YGL240W, strain doc1, stronger effect = lower value 0.966 | locus YGL248W, strain PDE1, stronger effect = lower value 1.01 | locus YGL253W, strain hxk2, stronger effect = lower value 0.975 | locus YGR078C, strain PAC10, stronger effect = lower value 1.02 and 1.04 | locus YGR135W, strain pre9, stronger effect = lower value 1.02 | locus YGR229C, strain SMI1, stronger effect = lower value 1.01 | locus YGR252W, strain gcn5, stronger effect = lower value 1.01 | locus YHR013C, strain ard1, stronger effect = lower value 0.988 | locus YHR027C, strain rpn1, stronger effect = lower value 0.986 | locus YHR030C, strain SLT2, stronger effect = lower value 1.01 | locus YHR079C, strain IRE1 (second series), stronger effect = lower value 1.02 | locus YHR094C, strain hxt1, stronger effect = lower value 1.01 | locus YHR129C, strain ARP1, stronger effect = lower value 1.01 | locus YHR142W, strain chs7, stronger effect = lower value 1.01 | locus YHR200W, strain rpn10, stronger effect = lower value 1.02 | locus YIL066C, strain RNR3, stronger effect = lower value 1.01 | locus YIL073C, strain SPO22, stronger effect = lower value 1.1 | locus YIL125W, strain kgd1, stronger effect = lower value 1.02 | locus YIR030C, strain dcg1, stronger effect = lower value 1.04 | locus YJL092W, strain hpr5, stronger effect = lower value 0.997 | locus YJL095W, strain BCK1 (second series), stronger effect = lower value 1.02 | locus YJL095W, strain BCK1, stronger effect = lower value 1.02 | locus YJL115W, strain asf1, stronger effect = lower value 1 | locus YJL129C, strain trk1, stronger effect = lower value 0.95 | locus YJL134W, strain LCB3, stronger effect = lower value 1.01 | locus YJL154C, strain vps35, stronger effect = lower value 0.999 | locus YJL164C, strain tpk1, stronger effect = lower value 0.998 | locus YJL166W, strain qcr8, stronger effect = lower value 0.989 | locus YJL168C, strain set2, stronger effect = lower value 1.02 | locus YJL187C, strain SWE1 (second series), stronger effect = lower value 1.01 | locus YJR043C, strain POL32, stronger effect = lower value 1.01

From PubChem BioAssay AID1159580 (chemical genetic matrix, 2015)
